Tested on: Vero E6 infected with SARS-CoV-2
Assay: inhibition of SARS-CoV-2 cytopathic effect; higher = more antiviral protection, active = above 15
Conditions: 48 h

Measured: inhibition of SARS-CoV-2 cytopathic effect

COCCCC/C(=N\OCCN)c1ccc(C(F)(F)F)cc1 [fluvoxamine]
inactive: 1 nM 6.3% | 8.33 nM 3.03% | 100 nM -1.16% | 833.33 nM -0.69% | 10000 nM -6.73%

COc1cc2nc(N3CCN(C(=O)C4CCCO4)CC3)nc(N)c2cc1OC (stereo not given) [terazosin]
inactive: 1 nM 1.36% | 8.33 nM -0.59% | 100 nM -1.51% | 833.33 nM -0.05% | 10000 nM 1.35%

c1ccc(CCCCN2CCC(c3ccccc3)CC2)cc1
inactive: 1 nM -1.33% | 8.33 nM -0.15% | 100 nM 2.71% | 833.33 nM 1.08% | 10000 nM -0.99%

CC1=C(C(=O)O)N2C(=O)[C@@H](NC(=O)[C@H](N)c3ccccc3)[C@H]2SC1 [cephalexin]
inactive: 1 nM 2.47% | 8.33 nM 0.37% | 100 nM 0.73% | 833.33 nM -1.01% | 10000 nM -3.66%

O=C(CCCN1CCC(O)(c2ccc(Cl)cc2)CC1)c1ccc(F)cc1 [haloperidol]
inactive: 1 nM 0.65% | 8.33 nM 1.48% | 100 nM -0.07% | 833.33 nM 0.5% | 10000 nM -1.23%

O=C1OC(OC(=O)c2cccnc2Nc2cccc(C(F)(F)F)c2)c2ccccc21 (stereo not given) [talniflumate]
inactive: 1 nM 2.12% | 8.33 nM -1.23% | 100 nM -2.09% | 833.33 nM 0.94% | 10000 nM 0.53%

COc1cc(OC)cc(N(CCNC(C)C)c2ccc3ncc(-c4cnn(C)c4)nc3c2)c1 [erdafitinib]
inactive: 1 nM 1.71% | 8.33 nM -0.38% | 100 nM 0.68% | 833.33 nM -1.43% | 10000 nM 11.7%

O=C(Nc1ccc(S(=O)(=O)Nc2nccs2)cc1)C(c1ccccc1)c1ccccc1
inactive: 1 nM -0.78% | 8.33 nM 3.67% | 100 nM 2.47% | 833.33 nM 2.29% | 10000 nM -2.52%

Cc1ccc(CCCO)c(NCc2ccc3nc(NCCCN4CCOCC4)n(Cc4nc(C)ccc4O)c3c2)c1
inactive: 1 nM 0.48% | 8.33 nM -0.28% | 100 nM -0.6% | 833.33 nM -1.09% | 10000 nM -1.76%

COc1ccc(NS(=O)(=O)c2ccc(N)cc2)nn1 [sulfamethoxypyridazine]
inactive: 1 nM 3.44% | 8.33 nM 2.28% | 100 nM 2.29% | 833.33 nM 3.71% | 10000 nM 2.16%

CC(=O)[C@H]1CC[C@H]2[C@@H]3CC[C@H]4C[C@](C)(O)CC[C@]4(C)[C@H]3CC[C@]12C [ganaxolone]
inactive: 1 nM -0.23% | 8.33 nM 4.47% | 100 nM 1.85% | 833.33 nM 0.7% | 10000 nM 0.84%

O=C1NCC2(CCN(CCc3ccccc3)CC2)O1 [fenspiride]
inactive: 1 nM -2.77% | 8.33 nM -1.55% | 100 nM 2.18% | 833.33 nM 0.71% | 10000 nM 0.43%

NCCC(=O)N[C@@H](Cc1c[nH]cn1)C(=O)O [carnosine]
inactive: 1 nM -0.87% | 8.33 nM -1.74% | 100 nM -2.85% | 833.33 nM -2.56% | 10000 nM -17.4%

O=C(NC(NC(=S)Nc1ccc(F)c([N+](=O)[O-])c1)C(Cl)(Cl)Cl)C(c1ccccc1)c1ccccc1 (stereo not given)
inactive: 1 nM -2.82% | 8.33 nM -2.75% | 100 nM 0.28% | 833.33 nM -7.06% | 10000 nM -5.53%

CC(C)(CC(=O)N1CCCC1)NCC(=O)N1C[C@@H](F)C[C@H]1C#N
inactive: 1 nM 1.83% | 8.33 nM 0.33% | 100 nM -0.99% | 833.33 nM -1.3% | 10000 nM -0.94%

Cc1cc(O)cc(C)c1Cl [chloroxylenol]
inactive: 1 nM -0.09% | 8.33 nM 1.72% | 100 nM -1.3% | 833.33 nM -0.83% | 10000 nM 0.1%

O=C(Oc1ccc(Br)cc1)N1CCN2CCC1CC2
inactive: 1 nM 1.3% | 8.33 nM 1.31% | 100 nM 4.76% | 833.33 nM 1.51% | 10000 nM 0.59%

O=C(O)COc1ccc(OCCNC[C@H](O)COc2ccccc2)cc1
inactive: 1 nM -0.61% | 8.33 nM -0.47% | 100 nM -1.08% | 833.33 nM 0.26% | 10000 nM 1.07%

— the supplement of paper PMC13380429
